Experimental data taken from PubChem BioAssay AID1645859 (Buhrlage Lab, Dana-Farber Cancer Institute and Novartis …, 2021).
Screen size: about 47,000 compounds; about 95 (0.2%) were called active. This is one part of a sample in which actives are shown more often than they occur. Unmarked numbers belong to inactive results. Cut-off read from the data, not from the text of the source: active = inhibition above about 30%; inactive = the rest.

These compounds were tested against Ubiquitin carboxyl-terminal hydrolase isozyme L1 (Homo sapiens) (UniProt P09936) (assay: blocks human UCHL1 ubiquitin-rhodamine cleavage (AID 1645859)). Conditions: purified UCHL1, Ub-rhodamine cleavage fluorescence; at 20 µM; active compounds read high.
Ubiquitin carboxyl-terminal hydrolase isozyme L1 (Homo sapiens), sequence (P09936 whole entry, looked up): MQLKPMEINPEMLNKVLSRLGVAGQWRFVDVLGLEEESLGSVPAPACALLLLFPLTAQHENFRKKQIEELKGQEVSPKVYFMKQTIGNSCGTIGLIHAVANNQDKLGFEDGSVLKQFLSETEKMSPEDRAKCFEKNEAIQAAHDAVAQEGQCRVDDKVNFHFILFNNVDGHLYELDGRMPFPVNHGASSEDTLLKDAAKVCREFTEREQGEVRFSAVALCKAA
With CNCC(=O)N1CCCC(c2nc(C)cc(Nc3cccc(C)n3)n2)C1 (centres undefined) the inhibition was 0.00326%. For CCc1ccc(C2CN3C(=O)CN(CCN4CCOCC4)C(=O)[C@]3(C)c3[nH]c4ccccc4c32)cc1 (some centres undefined), the inhibition was 7.01%. CC1(C)Cc2c(c(-c3ccco3)nc3sc4c(SCCCc5ccccc5)ncnc4c23)CO1 was tested, and the inhibition was 56.3% (active). O=C(C1CCCN(c2cnc3nccnc3c2)C1)N1CCCCCC1 (centres undefined) was tested, and the inhibition was -42.4%. COc1cc(Cl)c(NC(=O)c2cc(-c3ccccn3)n[nH]2)c(OC)c1 was tested, and the inhibition was 8.97%. Work on O=C1C(O)=C(c2ccc(O)c(O)c2)C(=O)C(O)=C1c1ccccc1 yielded an inhibition of 13.7%. Cc1nc2ccccc2n(CC(=O)NCc2ccc(OC(C)C)cc2)c1=O gave an inhibition of -4.18%. For COc1ccc(OC)c(NC(=O)[C@H]2C[C@H](C)N[C@]23C(=O)Nc2c(Cl)cc(C)cc23)c1, the inhibition was -6.13%. Work on O=C(c1ccccn1)N1C[C@@H]2C[C@H]1C[C@@H]2NS(=O)(=O)c1ccccc1 yielded an inhibition of -1.88%. For O=C(Nc1ccc(F)cc1)c1cc(CN2CCOCC2)on1, the inhibition was 1.96%. With COc1cc(C2CC(=O)Nc3cc4c(cc32)OCO4)ccc1O (centres undefined) the inhibition was -1.12%. Compound COc1cccc(CN2CC[C@@H]3CNS(=O)(=O)[C@@H]3CC2)c1 has an inhibition of 5.2%. CC(C)(C)c1ccc(Oc2ccc(NC(=O)c3ccc4c(c3)CCO4)cn2)cc1 gave an inhibition of 1.03%. For CCOC(=O)C(Cc1ccccc1)NC(=O)CCC(=O)c1ccc(OC)cc1 (centres undefined), the inhibition was 1.4%. In the case of COc1cc(OC)cc(-c2nnc(NC(=O)c3ccc([N+](=O)[O-])o3)o2)c1, the inhibition is reported as 1.67%. In the case of O=C(O)c1ccccc1-c1ccccc1C(=O)Nc1ccccc1O, the inhibition is reported as 1.93%. CN(C)c1ncc(CN2CCN(C)C(c3ccccc3)C2)cn1 (centres undefined) gave an inhibition of -0.428%. With O=C1CC2(C(=O)Nc3ccccc32)c2cnn(-c3ccccc3Cl)c2N1 (centres undefined) the inhibition was -0.024%. O=C(C1CCN(c2nc3ccc(-c4cccnc4)nc3s2)CC1)N1CCOCC1 showed an inhibition of -0.864%. For COc1cccc(C(=O)NC2CC(=O)N(c3ccc(F)cc3)C2)c1OC (centres undefined), the inhibition was 0.016%. Compound O=C(COc1cccc2ccc(N3CCC(Cc4ccccc4)CC3)nc12)NCc1ccc(F)cc1 has an inhibition of 2.33%. Work on Cc1oc(C2CCN(C(=O)NC3CCCC3)CC2)nc1C(=O)N(C)C yielded an inhibition of 1.1%. Cc1cc(C)n2nc(C(=O)N3CCCC(c4[nH]ncc4C)C3)cc2n1 (centres undefined) showed an inhibition of -2.57%. CNC(=O)C1Cc2ccccc2N1S(=O)(=O)c1cccnc1 (centres undefined) was tested, and the inhibition was -8.34%. Cc1ncc(-c2ccncc2)c(C2CCN(C(=O)c3cnccn3)CC2)n1 was tested, and the inhibition was 0.226%. In the case of O=C(Cn1cnc2cc3c(cc21)OCCO3)NCCc1ccccc1, the inhibition is reported as -0.00331%. Compound O=c1ccc(S(=O)(=O)N2CCCCCC2)cn1Cc1ccccc1 has an inhibition of -3.73%. For Cc1c(NC(=O)c2ccc(C(C)(C)C)cc2)c(-n2cnnc2)nn1C, the inhibition was -0.768%. For COc1ccc(C)cc1NC(=O)c1coc(NC(=O)c2ccco2)n1, the inhibition was -2.46%. O=C(Cn1cnc(S(=O)(=O)N2CCOCC2)c1)Nc1cccc(Cl)c1 showed an inhibition of 2.46%. Work on Cc1nc(NCCO)c2sc3nc4c(cc3c2n1)COC(C)(C)C4 yielded an inhibition of 3.92%. Compound CC(=O)NCc1nc(-c2ccc3c(c2)nc(C)c(=O)n3C2CCCC2)no1 has an inhibition of -31.3%. Compound O=S(=O)(NC12CC3CC(CC(C3)C1)C2)c1ccc(S(=O)(=O)N2CCCCC2)cc1 has an inhibition of -1.48%. With c1coc(CNc2nc(Nc3cccc4ccccc34)nc3ccccc23)c1 the inhibition was 5.02%. O=C(NCc1ccc(F)cc1F)c1csc(C(=O)NC2CC2)n1 showed an inhibition of -3.4%. Cc1sc2ncn(CC(=O)N3c4ccccc4CC3C)c(=O)c2c1C (centres undefined) gave an inhibition of -2.03%. With COCCNC(=O)c1cc(-c2ccn(C3CCCC3)n2)n2ccccc12 the inhibition was -0.227%. For CC(C)(C)CN1CC[C@H](c2nnc(-c3cccnc3)o2)C1, the inhibition was -3.12%. CC(CC(=O)N1CCc2ccccc2C1)S(=O)(=O)c1ccc2c(c1)NC(=O)CCS2 (centres undefined) gave an inhibition of -1.85%. O=C1C2Cc3c([nH]c4ccccc34)C(c3ccccc3)N2C(=O)CN1C1CCCCC1 (centres undefined) was tested, and the inhibition was 5.95%. Cc1cc(C)c2c(C)c(C(=O)NCc3csc(C)n3)oc2c1 was tested, and the inhibition was -0.0316%. For COc1ccc(N2C(=O)c3ccccc3NC2c2ccc(OCC(N)=O)cc2)cc1 (centres undefined), the inhibition was 3.76%. c1cc(N2CCCCCC2)ncc1-c1noc(CN2CCCC2)n1 showed an inhibition of 0.394%. For Cc1ccc(-n2cc(-c3noc(C(=O)Nc4ccc(F)cc4C)n3)nn2)cc1, the inhibition was 38.3% (active). O=C1CN(C(=O)c2ccc(Cl)o2)c2ccccc2N1 showed an inhibition of -5.13%. COc1ccc(NC(=O)CN(C)C(=O)c2ccc3c(c2)nnn3C)cc1 gave an inhibition of 2.41%. Cc1nn(CCC(=O)Nc2ccccc2F)c(C)c1S(=O)(=O)N1CCOCC1 was tested, and the inhibition was -2.99%. Cc1cc(NC(=O)c2ccc(C(=O)N(C3CCCCC3)C3CCCCC3)cc2)cc(C)c1O was tested, and the inhibition was 4.77%. In the case of Cn1cc(N2CCC3(CCN(C(=O)c4ccc(F)cc4)CC3)C2=O)cn1, the inhibition is reported as 0.646%. With Cc1cc(-c2noc(-c3cc4ccccc4oc3=O)n2)c2ccccc2n1 the inhibition was -0.979%. CCCCCCSc1ncnc2c1sc1nc(-c3ccccc3)c3c(c12)CC(C)(C)OC3 showed an inhibition of -2.54%. Compound NS(=O)(=O)c1ccc(CCNc2nccn(-c3ccc4c(c3)OCO4)c2=O)cc1 has an inhibition of -4.71%. CCOC(=O)C1=C(COc2ccccc2C#N)NC(=O)NC1C (centres undefined) was tested, and the inhibition was -3.02%. CCCOc1ccnc2c1c(=O)n(CC(=O)NC1CCCC1)c(=O)n2C gave an inhibition of -3.9%.
